Results on 40 compounds are retold here after PubChem BioAssay.

A number with no mark means an inactive call. How the calls were made is not given here.

For the experiment, the system named is Aerobactin synthetase IucA (Klebsiella pneumoniae, hypervirulent). As to the kind of experiment: biochemical IucA inhibition screen of LOPAC library by absorbance (AID 1346212).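 Further: 100% = no compound wells and 0% = no enzyme wells.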 The following applies: IucA enzyme assay, absorbance (OD) readout; hits give low values;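 tested at 8 µM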.
Broadly, the remaining activity is the signal under treatment as a percentage of the control signal. Turning to `Brc1ccc([C@H]2CN3CCSC3=N2)cc1`, the remaining activity is 105%.

In the case of `CC(=O)O[C@H]1Cc2ccccc2N(C(N)=O)c2ccccc21`, the remaining activity was 85%.

Take `N#CC(C#N)=C(N)/C(C#N)=C/c1cc(O)c(O)c(O)c1`: the remaining activity was 87.7%.

As for `N[C@H](CO)C(=O)O`, the remaining activity was 106%.

`CN1CCC(=C2c3ccccc3C=Cc3ccccc32)CC1`: the remaining activity is 123%.

Take `C[C@]12CCC(=O)C=C1CC[C@@H]1[C@@H]2C(=O)C[C@@]2(C)[C@H]1CC[C@]2(O)C(=O)CO`: the remaining activity is 105%.

For `Nc1nccc2c1ncn2[C@@H]1O[C@H](CO)[C@@H](O)[C@H]1O`, the remaining activity was 95.9%.

On to `C[N+]1(C)[C@@H]2CC(OC(=O)[C@H](CO)c3ccccc3)C[C@H]1[C@@H]1O[C@@H]12` (stereo not given in full), for which the remaining activity was 112%.

`N[C@H](C(=O)O)[C@H]1C[C@@H]1C(=O)O`: the remaining activity was 93.8%.

In the case of `N#C/C(=C\c1ccc(O)c(O)c1)C(=O)NCCCNC(=O)/C(C#N)=C/c1ccc(O)c(O)c1`, the remaining activity is 98.2%.

In the case of `O=C(O)CCC(=O)N1CCCC1C(=O)O` (stereo not given), the remaining activity was 98.4%.

For the compound `CC1(C)CCC(NC(=O)[C@@H](N)CCC(=O)O)CC1`, the remaining activity was 116%.

Turning to `C[C@@H](N)C1CCC(C(=O)Nc2ccncc2)CC1` (stereo not given in full), the remaining activity is 107%.

In the case of `Nc1cc(=O)[nH]c(N)n1`, the remaining activity is 126%.

As for `NS(=O)(=O)c1cccc2c1c([N+](=O)[O-])cc1nc(O)c(O)nc12`, the remaining activity is 106%.

For `NC/C=C\C(=O)O`, the remaining activity is 124%.

For the compound `NC(=NCCC[C@H](N)C(=O)O)NO`, the remaining activity is 101%.

On to `CNC(=O)[C@H]1O[C@@H](n2cnc3c(NCc4cccc(I)c4)ncnc32)[C@H](O)[C@@H]1O`, for which the remaining activity is 114%.

`CC(C)C[C@H](NC(=O)[C@H]1O[C@@H]1C(=O)O)C(=O)NCCCCN=C(N)N`: the remaining activity was 115%.

As to `Cc1nc(N=Nc2cc([N+](=O)[O-])ccc2Cl)c(COP(=O)(O)O)c(C=O)c1O`, the remaining activity was 117%.

On to `CCCc1c(-c2ccc(O)cc2)nn(-c2ccc(O)cc2)c1-c1ccc(O)cc1`, for which the remaining activity was 102%.

Turning to `CN1CCc2ccccc2Cc2[nH]c3ccccc3c2CC1`, the remaining activity was 107%.

On to `NCC(O)C1CCCCCCC1` (stereo not given), for which the remaining activity is 92.7%.

For the compound `CNC(=O)[C@H]1O[C@@H](n2cnc3c(NCc4ccc(N)cc4)ncnc32)[C@H](O)[C@@H]1O`, the remaining activity was 119%.

As to `CCC(=O)N1CCN(C(=O)c2ccccc2)CC1`, the remaining activity is 122%.

In the case of `Oc1ccccc1O`, the remaining activity was 112%.

As to `C[C@H]1C[C@H]2[C@@H]3CCC4=CC(=O)C=C[C@]4(C)[C@@]3(F)[C@@H](O)C[C@]2(C)[C@@]1(O)C(=O)CO`, the remaining activity is 114%.

As to `CC(N)=NCCCC[C@@H](N)C(=O)O`, the remaining activity was 124%.

On to `CN1CCc2c(cc(O)c(O)c2Cl)C(c2cccc(Cl)c2)C1` (stereo not given), for which the remaining activity is 96.8%.

For the compound `Nc1nc2c(nc(Br)n2C2OC3COP(=O)(O)O[C@@H]3C2O)c(=O)[nH]1` (stereo not given in full), the remaining activity was 111%.

On to `NOCC(=O)O`, for which the remaining activity was 124%.

In the case of `CC[C@@H]1SC2(CCN(C)CC2)NC1=O`, the remaining activity is 91.6%.

With `CC[C@@H]1Cc2cc(O)ccc2C2=C1c1ccc(O)cc1C[C@H]2CC`, the remaining activity was 89.7%.

For `CN=c1nc(-c2ccccc2)n(-c2ccccc2)s1`, the remaining activity was 109%.

On to `COc1ccccc1N1CCN(CCN2C(=O)CC3(CCCC3)CC2=O)CC1`, for which the remaining activity was 117%.

With `NC(N)=NC(=O)c1nc(Cl)c(N2CCCCCC2)nc1N`, the remaining activity was 120%.

Consider `Cc1cccc(C)c1NC(=O)C(C)N` (stereo not given), for which the remaining activity is 95.4%.

For the compound `COc1ccc(Cl)cc1NC(=O)Nc1cc(C)nc2ccccc12`, the remaining activity was 95%.

As for `COc1cc2c(cc1C(F)(F)F)N(C(=O)Nc1cc(F)cc(-c3cccnc3)c1)CC2`, the remaining activity is 120%.

For the compound `Cn1ccc2cc(NC(=O)Nc3cccnc3)ccc21`, the remaining activity is 117%.
